# Inconclusive results are not listed. Activity calls are given as the source filed them. Unless noted, calls follow the shape of the dose curve; as a rule, active = well fitted cell-killing curve with a large enough effect; inconclusive = small, poorly fitted or top-dose-only effect, or effect the other way; inactive = no such curve, though single readings can be large or run the other way.
# Experiments:
# [1] = Quantitative High-Throughput drug screen in 47 multiple myeloma cell lines against the NCATS MIPE library collection: VP6_DJ cell viability assay (AID 1919867); also: nearly all actives have a fitted effect of over 40% in size; also: potency is read from the fitted curve at half-maximal effect
# Method in brief: (§1)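 500 cells/well; MIPE 4.0 drugs pin-transferred; 48 h, 37C, 5% CO2. CellTiter-Glo, 5 min RT, luminescence. Controls: DMSO 100%, media 0%.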
# [2] = Quantitative High-Throughput drug screen in 47 multiple myeloma cell lines against the NCATS MIPE library collection: UTMC2_PLB cell viability assay (AID 1919868); settings: CellTiter-Glo ATP luminescence, 48 h; viability (% of DMSO control): at 45.8 µM (top of the series); also: nearly all actives have a fitted effect of over 55% in size; also: potency is read from the fitted curve at half-maximal effect
# Method in brief: as §1
# [3] = Quantitative High-Throughput drug screen in 47 multiple myeloma cell lines against the NCATS MIPE library collection: PE2_PLB cell viability assay (AID 1919869); also: nearly all actives have a fitted effect of over 35% in size; also: potency is read from the fitted curve at half-maximal effect
# Method in brief: as §1
# [4] = Quantitative High-Throughput drug screen in 47 multiple myeloma cell lines against the NCATS MIPE library collection: PCM6_Riken cell viability assay (AID 1919870); also: nearly all actives have a fitted effect of over 30% in size; also: potency is read from the fitted curve at half-maximal effect
# Method in brief: as §1
# [5] = Quantitative High-Throughput drug screen in 47 multiple myeloma cell lines against the NCATS MIPE library collection: RPMI8226_ATCC cell viability assay (AID 1919871); also: nearly all actives have a fitted effect of over 30% in size; also: potency is read from the fitted curve at half-maximal effect
# Method in brief: as §1
# [6] = Quantitative High-Throughput drug screen in 47 multiple myeloma cell lines against the NCATS MIPE library collection: OPM2_DSMZ cell viability assay (AID 1919872); also: nearly all actives have a fitted effect of over 30% in size; also: potency is read from the fitted curve at half-maximal effect
# Method in brief: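 Myeloma cell lines, 500 cells per well, exposed to MIPE 4.0 library compounds for 48 h at 37C, 5% CO2. Viability from ATP by CellTiter-Glo luminescence; normalised to DMSO (100%) and media-only (0%) wells.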
# [7] = Quantitative High-Throughput drug screen in 47 multiple myeloma cell lines against the NCATS MIPE library collection: KMS28BM_JCRB cell viability assay (AID 1919874); also: nearly all actives have a fitted effect of over 35% in size; also: potency is read from the fitted curve at half-maximal effect
# Method in brief: as §1
# [8] = qHTS drug screen for cell cycle checkpoint inhibitors in PARPi-resistant BRCA-mutant ovarian cancer cell lines. (AID 1963452; calls by dose curve); settings: PEO1/OlaR viability, CellTiter-Glo luminescence, 96 h, stronger effect = lower value
# Method in brief: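 PEO1, PEO4 and PEO1/OlaR ovarian cancer cells, 600 per well, exposed 96 h at 37C to a dilution series. Viability read by CellTiter-Glo luminescence, normalized to DMSO and empty wells; activity summarized as Z-AUC.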
# [9] = Quantitative High-Throughput drug screen in 47 multiple myeloma cell lines against the NCATS MIPE library collection: KMS11_JCRBsus cell viability assay (AID 1919873); also: nearly all actives have a fitted effect of over 50% in size; also: potency is read from the fitted curve at half-maximal effect
# Method in brief: as §1
# [10] = qHTS for identification of novel therapeutic agents for treatment of microphthalmiaassociated transcription factor (MiT) renal cell carcinoma (RCC) (AID 1963991; calls by dose curve; also: potency is read from the fitted curve at half-maximal effect); settings: CellTiter-Glo, 48 h; for z-score: stronger effect = lower value
# Method in brief: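 Three TFE3-fusion RCC lines (UOK109, UOK124, UOK145), 500 cells/well in complete medium, were treated with MIPE 4.0 compounds for 48 hours at 37 C. Viability was by CellTiter-Glo luminescence, normalized to DMSO (100%) and empty wells (0%); curves fitted over 11 concentrations.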
# [11] = measured here: PEO1 parental Z-AUC
Compound,Potency [1],Potency [2],Potency [3],Potency [4],Potency [5],Potency [6],Potency [7],Z-AUC [8],"Z-AUC [8, 11]",Z-AUC ([8]; measured here: PEO4 Z-AUC),Potency [9],"Potency ([10]; TFE3-RCC UOK109 viability, active = Z-AUC below -0.8 in all three lines)","z-score ([10]; TFE3-RCC UOK109 viability, measured here: UOK109 Z-AUC)","z-score ([10]; TFE3-RCC viability, measured here: UOK124 Z-AUC)","z-score ([10]; TFE3-RCC viability, measured here: UOK145 Z-AUC)"
COCCOc1nc(-c2ccc(Cl)c(Cl)c2)n(-c2ccc(NC(=O)CCl)cc2)n1,20.9 µM (active),20.9 µM (active),18.7 µM (active),16.6 µM (active),20.9 µM (active),inactive,16.6 µM (active),-0.18 (inactive),0.0816,-0.069,,,,,
CS(=O)c1ccc(-c2nc(-c3ccc(F)cc3)c(-c3ccncc3)[nH]2)cc1 (centres undefined),7.62 µM (active),34 µM (active),30.3 µM (active),,,,,0.509 (inactive),0.495,0.786,,,,,
CC[C@@]1(O)C[C@H](O[C@H]2C[C@H](N(C)C)[C@H](O[C@H]3C[C@H](O)[C@H](O[C@H]4CCC(=O)[C@H](C)O4)[C@H](C)O3)[C@H](C)O2)c2c(cc3c(c2O)C(=O)c2c(O)cccc2C3=O)[C@@H]1C(=O)OC,0.59 µM (active),0.187 µM (active),0.526 µM (active),1.05 µM (active),0.296 µM (active),4.18 µM (active),0.132 µM (active),-0.814 (inactive),-0.555,-0.946,0.166 µM (active),,,,
N[C@H](CSC(c1ccccc1)(c1ccccc1)c1ccccc1)C(=O)O,10.5 µM (active),9.35 µM (active),,,,20.9 µM (active),,0.731 (inactive),0.902,0.85,4.18 µM (active),,,,
CC(=O)N(C)C1(c2ccccc2)CCN(CCC[C@]2(c3ccc(Cl)c(Cl)c3)CCCN(C(=O)c3ccccc3)C2)CC1,13.2 µM (active),,20.9 µM (active),13.2 µM (active),23.5 µM (active),,20.9 µM (active),,,,9.35 µM (active),,,,
O=C1c2c(O)cc(O)cc2O[C@H](c2cc(O)c(O)c(O)c2)[C@H]1O,inactive,inactive,inactive,inactive,,18.7 µM (active),inactive,,,,,,,,
Clc1ccc(C(c2ccc(Cl)cc2)n2cc[n+](CC(OCc3ccc(Cl)cc3Cl)c3ccc(Cl)cc3Cl)c2)cc1 (centres undefined),8.33 µM (active),4.69 µM (active),13.2 µM (active),6.62 µM (active),20.9 µM (active),18.7 µM (active),11.8 µM (active),0.167 (inactive),-0.468,-0.455,9.35 µM (active),,,,
Cc1[nH]c(C=C2C(=O)Nc3ccc(S(=O)(=O)Cc4c(Cl)cccc4Cl)cc32)c(C)c1C(=O)N1CCC[C@H]1CN1CCCC1,8.33 µM (active),20.9 µM (active),20.9 µM (active),7.43 µM (active),20.9 µM (active),26.4 µM (active),20.9 µM (active),,,,11.8 µM (active),,,,
O=C1c2ccccc2-[n+]2ccc3c([nH]c4ccccc43)c21,1.48 µM (active),,1.87 µM (active),0.59 µM (active),2.96 µM (active),2.64 µM (active),1.32 µM (active),-1.18 (inactive),-1.75,-2.31,1.05 µM (active),1.66 µM (active),-1.69,-2.04,-1.7
O=C(O)c1c(Cl)c(Cl)c(Cl)c(Cl)c1-c1c2cc(I)c(=O)c(I)c-2oc2c(I)c(O)c(I)cc12,14.8 µM (active),inactive,6.62 µM (active),6.62 µM (active),9.35 µM (active),,,0.15 (inactive),0.353,0.104,6.62 µM (active),,,,
NC(=O)c1cccc2[nH]c(-c3ccc([C@H]4CCCN4)cc3F)nc12,14.8 µM (active),inactive,16.6 µM (active),,inactive,inactive,inactive,,,,inactive,,,,
c1ccc2c(Cc3c[nH]c4ccccc34)c[nH]c2c1,4.18 µM (active),inactive,2.96 µM (active),4.69 µM (active),,26.4 µM (active),18.7 µM (active),0.829 (inactive),0.126,-0.359,23.5 µM (active),,,,
CC(C)=CC[C@@H](O)C1=CC(=O)c2c(O)ccc(O)c2C1=O,0.833 µM (active),13.2 µM (active),0.264 µM (active),,1.87 µM (active),1.32 µM (active),0.833 µM (active),-0.228 (inactive),-0.402,-0.229,1.18 µM (active),,,,
CC1(C)CCC(CN2CCN(c3ccc(C(=O)NS(=O)(=O)c4ccc(NCC5CCOCC5)c([N+](=O)[O-])c4)c(Oc4cnc5[nH]ccc5c4)c3)CC2)=C(c2ccc(Cl)cc2)C1,7.43 µM (active),,16.6 µM (active),0.148 µM (active),14.8 µM (active),20.9 µM (active),,,,,inactive,,,,
O=c1c(-c2ccc(O)cc2)coc2cc(OC3O[C@H](CO)[C@H](O)[C@H](O)[C@H]3O)cc(O)c12 (some centres undefined),2.64 µM (active),,9.35 µM (active),2.64 µM (active),16.6 µM (active),inactive,,,,,,,,,
O=C(O)CCC1CCC(c2cc(F)ccc2F)(S(=O)(=O)c2ccc(Cl)cc2)CC1 (centres undefined),4.69 µM (active),,inactive,13.2 µM (active),inactive,inactive,,1.02 (inactive),0.969,0.83,,,,,

# — PubChem BioAssay (NCATS)
